Rows were chosen to be rich in hits. Some 2.9% of all compounds tested hit in one or more screens of this group.
Nrf2 inh: inhibitors of Nrf2 signaling; Potency, µM (highest dose often 46 µM), for the others: top-dose activity change, negative = inhibition, most hits filed as inhibitors; 360,000 tested, 2.1% active; A549 ARE-Fluc reporter, luciferase luminescence, 18-24 h; also: % is scaled to controls: 0 for no effect and ±100 for the full control effect; nearly all actives have a fitted effect of over 60% in size
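Concentration-response testing used A549 ARE_Fluc cells at 5000 cells/well. Following an 18-24 h compound incubation, viability was read by fluorescence (Ex 405/Em 525) and luciferase output by luminescence.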
ATXN viability: cell viability loss in ATXN counter-screen | S2 cells (HEK-293 line with an ATXN2-luciferase reporter) viability, CellTiter-Fluor protease fluorescence, 24 h | Potency, µM (series often up to 56.7 µM), hits mostly cytotoxic | 400,000 tested, 0.49% active; also: nearly all actives have a fitted effect of over 40% in size
ATXN2 expr inh: reduces ATXN2 reporter expression in HEK-293 cells; HEK-293 ATXN2-luciferase reporter, luminescence, 24 h; 360,000 tested, 0.72% active; AID 1745845; Potency, µM (top dose mostly 57 µM), for inactives: top-dose activity change, negative = inhibition, usual class: inhibitors; also: % is scaled to controls: 0 for no effect and ±100 for the full control effect; nearly all actives have a fitted effect of over 55% in size
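qHTS (up to 57 uM final) was run with 24 h compound exposure of reporter cells at 37 °C. Each well was multiplexed: SteadyGlo luminescence measured ATXN2-luciferase expression after a fluorogenic Gly-Phe-AFC viability readout (25 uM final).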
Nrf2 ARE act: Nrf2 pathway activation; AREc32 ARE-luciferase reporter (MCF7-derived line), luminescence, 24 h; Potency, µM (series often up to 46.1 µM), inactives show at the highest dose activation, hits mostly activators; 410,000 tested, 0.31% active; also: % of control where 0% means no effect; nearly all actives have a fitted effect of over 65% in size
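Reporter line AREc32 (ARE-Fluc), seeded overnight in OPTI-MEM with 5% FBS; compound pin-transferred, 24 hr at 37 deg C, 5% CO2; luminescent read-out.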
A549 tox: counter-screen for Nrf2 inhibitors: cytotoxicity in A549 cells. 390,000 tested, 0.16% active. Potency, µM (titrated, usually from 46 µM), without a hit: top-dose activity change, negative = cytotoxicity, hits mostly inhibitors. A549 ARE-Fluc cells, CellTiter-Fluor viability, 18-24 h; also: % is scaled to controls: 0 for no effect and ±100 for the full control effect
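A549 ARE_Fluc cells in 5% FBS OPTI-MEM were exposed to compounds in concentration-response for 18-24 h at 37 deg C. Viability was read by CellTiter-Fluor fluorescence (Ex 405/Em 525) after 30 min, before the luciferase read.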
* = called active by the depositor; i = inactive; ? = inconclusive; . = not tested or not shown; ! = a repeat was not active. Calls follow the shape of the dose curve; as a rule, active = well fitted curve in the direction sought with a large enough effect; inconclusive = small, poorly fitted or top-dose-only effect, or another doubt; inactive = no such curve, though single readings can be large; an effect the other way counts as inactive or inconclusive. Potency is read from the fitted curve at half-maximal effect.

SMILES	Nrf2 inh	ATXN viability	ATXN2 expr inh	Nrf2 ARE act	A549 tox
O=C(COC(=O)c1ccc(F)cc1Cl)NC1CC1	.	i	.	-1.0%	.
CC(=O)Nc1cc2oc3ccccc3c2cc1[N+](=O)[O-]	?	i	18.7%	?	2.5%
Cn1cc(CN2CCCC(C(=O)Nc3cccc(-c4cc5ccccc5[nH]4)c3)C2)cn1 (stereo unspecified)	23.1µM*	i	-37.8%	-0.5%	?
Cc1ccc(Cl)cc1-n1ncc2c(NC3CCCCC3)ncnc21	.	?	?	0.1%	-20.4%
COc1cc(NS(=O)(=O)c2c(C(=O)N3CCOCC3)c(C)n(C)c2C)cc(OC)c1OC	4.4%	i	-0.9%	0.3%	0.7%
Cc1ccnc(SCC(=O)c2ccc(Br)cc2)c1C#N	?	i	41.9%	2.24µM*	15.4%
O=C(O)CCC(=O)Nc1ccc(NC(=O)c2ccc(Cl)cc2Cl)c(Cl)c1	-10.8%	i	18.1%	-0.8%	2.4%
CCOc1ccc(N(CC(=O)N2CCC(Cc3ccccc3)CC2)S(C)(=O)=O)cc1	25.9µM*	i	-35.0%	0.3%	-7.1%
O=C(c1cc(COc2c(F)cccc2F)on1)N1CCC(c2ccncc2)CC1	7.31µM*	?	-9.5%	2.8%	-18.8%
S=C(NCCCN1CCOCC1)NCCCN1CCOCC1	-14.8%	i	-7.4%	0.4%	10.3%
COc1cc(CCC(=O)OCC(=O)Nc2c(F)cccc2F)cc(OC)c1OC	-34.1%	i	-9.7%	0.3%	1.7%
CC(=CC(=O)Nc1ccccc1C(=O)O)c1ccc2ccccc2c1	.	.	134.8%	.	.
O=C(Cc1ccc([N+](=O)[O-])cc1)N/N=C/c1ccc([N+](=O)[O-])o1	20.6µM*	i	.	6.0%	-22.4%
CCCCCCCC/C=C\CCCCCCCC(=O)NCCc1ccc(O)c(O)c1	?	25.1µM*	15.8µM*	-0.8%	?
COc1ccc(C(=O)/C=C/c2cc(OC)c(O)c(OC)c2)c(F)c1	-26.1%	?	?	15.8µM*	-2.2%
COc1ccc(-c2noc(CCC(=O)N3CCN(c4ccccc4)CC3)n2)cc1	7.2%	i	5.8%	-0.7%	-4.6%
COc1ccc(-n2c(C)cc(C(=O)CCl)c2C)cc1	?	26.7µM*	29.9µM*	12.3%	?
CCCCNc1c(-c2ccc(SC3CCCCC3)c(OC)c2)nc2ccc(C)cn12	?	?	?	0.3%	?
C#CCOCCOCCOCCNc1nc(N2CCN(C(=O)CCCCCCCCCCNC(=O)[C@@H](CCSC)n3cc(CCO)nn3)CC2)nc(N2CCN(C(=O)CCCCCCCCCCNC(=O)[C@H]([C@@H](C)CC)n3cc(CCCCN=C(N)N)nn3)CC2)n1	?	15.8µM*	?	-2.4%	?
CC1=NN(c2cccc(F)c2)C(=O)/C1=C/c1ccc(N(C)C)cc1	-4.9%	i	-1.3%	-0.2%	0.9%
O=C(COC(=O)c1ccccc1C(=O)c1ccc(Cl)c([N+](=O)[O-])c1)NC1CCCCCC1	20.6µM*	.	?	-2.4%	?
O=C(CSc1nc(-c2ccco2)cc(C(F)(F)F)n1)Nc1ccc(C(=O)N2CCCCC2)cc1	23.1µM*	i	-6.7%	0.0%	-15.9%
C/C(=N/N=C(/C)c1cccs1)c1cccs1	?	i	78.3%	?	8.1%
O=C1S/C(=C\C=C\c2ccco2)C(=O)N1c1ccccc1	0.6%	i	10.6%	8.91µM*	-11.5%
FC(F)Sc1ccc(N=C2NN=C(c3ccc4c(c3)OCCO4)CS2)cc1	16.4µM*	.	.	9.1%	16.4µM*
SMILES	Nrf2 inh	ATXN viability	ATXN2 expr inh	Nrf2 ARE act	A549 tox
CCOC(=O)C1CCN(c2ncnc3c2cnn3-c2ccccc2)CC1	-10.7%	?	9.3%	-0.4%	-4.2%
COc1ccc(CN(C)C(=O)c2ccc(OCC(=O)Nc3cccc(C(F)(F)F)c3)c(OC)c2)c(OC)c1	16.4µM*	i	-30.0%	4.4%	-21.2%
COc1ccccc1OCC(=O)NNC(=O)CCCC(=O)NNC(=O)COc1ccccc1OC	-11.3%	i	.	-0.8%	-1.4%
O=C(CSc1ccc(Cl)cc1)N1CCN(c2ncc(C(F)(F)F)cc2Cl)CC1	20.6µM*	i	-12.8%	0.2%	-15.2%
COc1cc2c(cc1OC)CN(c1ccc(-c3ccccc3OC)nn1)CC2	18.4µM*	?	?	3.7%	-5.1%
COC(=O)c1ccc(NC(=O)C2CCN(C(=O)c3cc(OC)c(OC)c(OC)c3)CC2)cc1	4.9%	i	4.5%	-0.5%	-6.2%
O=C(Nc1ccc([N+](=O)[O-])cc1NC(=O)c1ccccc1)c1ccccc1	-4.9%	i	-6.7%	-2.3%	0.2%
Cc1nnsc1C(=O)NC1CCCc2c1cnn2-c1ccccc1F (stereo unspecified)	2.06µM*	i	-28.7%	1.9%	-15.5%
CCOc1ccc(-c2cc(CCCC(=O)Nc3cccc(OC)c3)no2)cc1	?	i	8.91µM*	-3.7%	1.4%
c1ccc(-c2nc(-c3ccncc3)no2)cc1	?	i	56.7%	11.2µM*	-11.3%
CC(=O)N1c2ccc(S(=O)(=O)N3CCCC(C(=O)N4CCC(C)CC4)C3)cc2CC1C (stereo unspecified)	20.6µM*	i	-25.5%	0.5%	-13.8%
OC[C@H]1O[C@H](OCc2ccccc2)[C@H](O[C@@H]2OC[C@@H](O)[C@H](O)[C@H]2O)[C@@H](O)[C@@H]1O	2.3%	i	8.2%	-1.0%	-14.1%
Cc1ccc2nc(-c3ccncc3)cc(-c3ccccc3)c2c1	.	i	-16.3%	4.5%	-1.9%
CCc1ccc(-c2ccc(SCC(=O)NC3CCCC3)nn2)cc1	.	?	.	0.4%	.
CSc1nc(N)nc(SCC(=O)Nc2ccc(Cl)cc2)c1C#N	14.6µM*	i	1.1%	16.9%	?
CCOc1ccc(Nc2ccnc3cc(Cl)ccc23)cc1	13.0%	i	-28.6%	0.4%	-2.6%
CC(=O)Nc1ccc(NS(=O)(=O)c2ccc3c(c2)CC(C)N3C(=O)C2CCC2)cc1 (stereo unspecified)	18.7%	?	-10.3%	0.7%	-2.2%
CC(Sc1nc(NCc2ccccc2)nc(N(C)C)n1)C(=O)Nc1ccccc1 (stereo unspecified)	.	i	?	0.5%	?
NC(=O)C1=CC2C3C=CC2(O)C(=O)OC3O1 (stereo unspecified)	-15.8%	.	21.2µM*	?	-8.4%
Cc1nn(-c2ccccc2)c(Cl)c1C(=O)N1CCN(c2ncnc3c2cnn3-c2ccccc2)CC1	20.6µM*	.	17.8µM*	-0.6%	?
C=CCN1C(=O)S/C(=C/c2ccc(Sc3nc4ccccc4[nH]3)o2)C1=O	?	?	?	0.1%	-2.8%
COc1ccc(C(=O)NCCn2cc(SCc3cc(C)ccc3C)c3ccccc32)cc1	18.4µM*	?	?	1.2%	?
CCN1CCN(Cc2ccc(NC(=O)c3ccc(C)c(NC(=O)C(=O)c4c[nH]c5ccccc45)c3)cc2C(F)(F)F)CC1	?	14.1µM*	14.1µM*!	-3.6%	?
COC(=O)C1=C(C(=O)OC)[C@]2([C@@H]3CC=CCN[C@@H](Cc4ccccc4)C(=O)N3Cc3ccccc3)C=C[C@H]1O2	-15.2%	i	-10.1%	7.9%	-3.4%
CCOC(=O)/C(=C\c1ccc(N2CCC(c3ccccc3)=N2)cc1)C(C)=O	116.1%	i	11.8%	3.2%	17.2%

Screening data (PubChem BioAssay)
